# Test system: UCD52 (cells of a triple-negative basal-like breast cancer xenograft)
# Assay: cell viability of combination (% of vehicle); higher = less cytotoxic
# Conditions: 1 µM; 72 h; partner dose: 10 nM
# Protocol: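 PDX cells were treated for 72 h with each drug at 1 µM plus afatinib (10 nM; 1 µM for WHIM30). Luciferase viability is expressed as percent of vehicle.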
row,SMILES,cell viability of combination
1,COc1cc2ncnc(Nc3ccc(F)c(Cl)c3)c2cc1NC(=O)C=CCN1CCCCC1 + CN(C)C/C=C/C(=O)Nc1cc2c(Nc3ccc(F)c(Cl)c3)ncnc2cc1O[C@H]1CCOC1 [Afatinib],33
2,C1=C\COCc2cc(ccc2OCCN2CCCC2)Nc2nccc(n2)-c2cccc(c2)COC/1 [Pacritinib] + CN(C)C/C=C/C(=O)Nc1cc2c(Nc3ccc(F)c(Cl)c3)ncnc2cc1O[C@H]1CCOC1 [Afatinib],47.9
3,Cc1ccc(C(=O)N(CCCN)C(c2nc3cc(Cl)ccc3c(=O)n2Cc2ccccc2)C(C)C)cc1 (stereo not given) + CN(C)C/C=C/C(=O)Nc1cc2c(Nc3ccc(F)c(Cl)c3)ncnc2cc1O[C@H]1CCOC1 [Afatinib],36
4,CC[C@@]1(O)C(=O)OCc2c1cc1n(c2=O)Cc2cc3c(CN(C)C)c(O)ccc3nc2-1 [Topotecan] + CN(C)C/C=C/C(=O)Nc1cc2c(Nc3ccc(F)c(Cl)c3)ncnc2cc1O[C@H]1CCOC1 [Afatinib],76.4
5,CN1CCN(CCOc2cc(OC3CCOCC3)c3c(Nc4c(Cl)ccc5c4OCO5)ncnc3c2)CC1 [Saracatinib (AZD0530)] + CN(C)C/C=C/C(=O)Nc1cc2c(Nc3ccc(F)c(Cl)c3)ncnc2cc1O[C@H]1CCOC1 [Afatinib],37.9
6,CCCCCCCCCCCC1=C(O)C(=O)C=C(O)C1=O [Embelin] + CN(C)C/C=C/C(=O)Nc1cc2c(Nc3ccc(F)c(Cl)c3)ncnc2cc1O[C@H]1CCOC1 [Afatinib],67.8
7,CC(C)COc1ccc(CNC(=O)N(Cc2ccc(F)cc2)C2CCN(C)CC2)cc1 [Pimavanserin] + CN(C)C/C=C/C(=O)Nc1cc2c(Nc3ccc(F)c(Cl)c3)ncnc2cc1O[C@H]1CCOC1 [Afatinib],65.2
8,CNC(=O)c1cc(Oc2ccc(NC(=O)Nc3ccc(Cl)c(C(F)(F)F)c3)cc2)ccn1 [Sorafenib] + CN(C)C/C=C/C(=O)Nc1cc2c(Nc3ccc(F)c(Cl)c3)ncnc2cc1O[C@H]1CCOC1 [Afatinib],52.2
9,Cc1cc(-n2c(=O)[nH]c(=O)n(C)c2=O)ccc1Oc1ccc(SC(F)(F)F)cc1 [Toltrazuril] + CN(C)C/C=C/C(=O)Nc1cc2c(Nc3ccc(F)c(Cl)c3)ncnc2cc1O[C@H]1CCOC1 [Afatinib],76.1
10,CCN1CCN(Cc2ccc(Nc3ncc(F)c(-c4cc(F)c5nc(C)n(C(C)C)c5c4)n3)nc2)CC1.CS(=O)(=O)O + CN(C)C/C=C/C(=O)Nc1cc2c(Nc3ccc(F)c(Cl)c3)ncnc2cc1O[C@H]1CCOC1 [Afatinib],40.5
11,CN(C)CC=CC(=O)Nc1cc2c(Nc3ccc(F)c(Cl)c3)ncnc2cc1OC1CCOC1 (stereo not given) [Afatinib (BIBW2992)] + CN(C)C/C=C/C(=O)Nc1cc2c(Nc3ccc(F)c(Cl)c3)ncnc2cc1O[C@H]1CCOC1 [Afatinib],21.3
12,COc1cccc2c1C(=O)c1c(O)c3c(c(O)c1C2=O)CC(O)(C(=O)CO)CC3OC1CC(N)C(O)C(C)O1.Cl (stereo not given) [Epirubicin HCl] + CN(C)C/C=C/C(=O)Nc1cc2c(Nc3ccc(F)c(Cl)c3)ncnc2cc1O[C@H]1CCOC1 [Afatinib],28
13,COC(=O)C12CCC(C)(C)CC1C1C(=O)C=C3C4(C)C=C(C#N)C(=O)C(C)(C)C4CCC3(C)C1(C)CC2 (stereo not given) [Bardoxolone methyl] + CN(C)C/C=C/C(=O)Nc1cc2c(Nc3ccc(F)c(Cl)c3)ncnc2cc1O[C@H]1CCOC1 [Afatinib],47.9
14,Nc1c(CC(=O)[O-])cccc1C(=O)c1ccccc1.O.[Na+] [Amfenac Sodium Monohydrate] + CN(C)C/C=C/C(=O)Nc1cc2c(Nc3ccc(F)c(Cl)c3)ncnc2cc1O[C@H]1CCOC1 [Afatinib],76.3
15,COc1cc2nccc(Oc3ccc(NC(=O)NC4CC4)c(Cl)c3)c2cc1C(N)=O [Lenvatinib (E7080)] + CN(C)C/C=C/C(=O)Nc1cc2c(Nc3ccc(F)c(Cl)c3)ncnc2cc1O[C@H]1CCOC1 [Afatinib],39.8
16,CN(C)c1ccc(O)c2c1CC1CC3C(N(C)C)C(=O)C(C(N)=O)=C(O)C3(O)C(=O)C1=C2O.Cl (stereo not given) [Minocycline HCl] + CN(C)C/C=C/C(=O)Nc1cc2c(Nc3ccc(F)c(Cl)c3)ncnc2cc1O[C@H]1CCOC1 [Afatinib],75.9
17,COc1cc(C(=O)O)ccc1NC(=O)C1NC(CC(C)(C)C)C(C#N)(c2ccc(Cl)cc2F)C1c1cccc(Cl)c1F (stereo not given) + CN(C)C/C=C/C(=O)Nc1cc2c(Nc3ccc(F)c(Cl)c3)ncnc2cc1O[C@H]1CCOC1 [Afatinib],60.4
18,CO[C@H]1C[C@@H]2CC[C@@H](C)[C@@](O)(O2)C(=O)C(=O)N2CCCC[C@H]2C(=O)O[C@H]([C@H](C)C[C@@H]2CC[C@@H](OC(=O)C(C)(CO)CO)[C@H](OC)C2)CC(=O)[C@H](C)/C=C(\C)[C@@H](O)[C@@H](OC)C(=O)[C@H](C)C[C@H](C)/C=C/C=C/C=C/1C [Temsirolimus] + CN(C)C/C=C/C(=O)Nc1cc2c(Nc3ccc(F)c(Cl)c3)ncnc2cc1O[C@H]1CCOC1 [Afatinib],40.4
19,COC(=O)C1=C(C)NC(C)=C(C(=O)OC2CCCN(Cc3ccccc3)C2)C1c1cccc([N+](=O)[O-])c1.Cl (stereo not given) [Benidipine HCl] + CN(C)C/C=C/C(=O)Nc1cc2c(Nc3ccc(F)c(Cl)c3)ncnc2cc1O[C@H]1CCOC1 [Afatinib],79.2
20,Nc1ccc2cc3ccc([NH3+])cc3nc2c1.Nc1ccc2cc3ccc([NH3+])cc3nc2c1.O=S(=O)([O-])[O-] [Proflavine Hemisulfate] + CN(C)C/C=C/C(=O)Nc1cc2c(Nc3ccc(F)c(Cl)c3)ncnc2cc1O[C@H]1CCOC1 [Afatinib],116

row,SMILES,cell viability of combination
1,CC(C)c1nc(CN(C)C(=O)NC(C(=O)NC(Cc2ccccc2)CC(O)C(Cc2ccccc2)NC(=O)OCc2cncs2)C(C)C)cs1 (stereo not given) [Ritonavir] + CN(C)C/C=C/C(=O)Nc1cc2c(Nc3ccc(F)c(Cl)c3)ncnc2cc1O[C@H]1CCOC1 [Afatinib],62.5
2,CC(C)c1nc(N(C)S(C)(=O)=O)nc(-c2ccc(F)cc2)c1C=CC(O)CC(O)CC(=O)[O-].CC(C)c1nc(N(C)S(C)(=O)=O)nc(-c2ccc(F)cc2)c1C=CC(O)CC(O)CC(=O)[O-].[Ca+2] (stereo not given) [Rosuvastatin Calcium] + CN(C)C/C=C/C(=O)Nc1cc2c(Nc3ccc(F)c(Cl)c3)ncnc2cc1O[C@H]1CCOC1 [Afatinib],55.2
3,COc1cc(C(=O)NS(=O)(=O)c2ccccc2C)ccc1Cc1cn(C)c2ccc(NC(=O)OC3CCCC3)cc12 [Zafirlukast] + CN(C)C/C=C/C(=O)Nc1cc2c(Nc3ccc(F)c(Cl)c3)ncnc2cc1O[C@H]1CCOC1 [Afatinib],71.6
4,COc1ccccc1OCCNCC(O)COc1cccc2[nH]c3ccccc3c12 (stereo not given) [Carvedilol] + CN(C)C/C=C/C(=O)Nc1cc2c(Nc3ccc(F)c(Cl)c3)ncnc2cc1O[C@H]1CCOC1 [Afatinib],59.2
5,CCCCc1oc2ccc(NS(C)(=O)=O)cc2c1C(=O)c1ccc(OCCCN(CCCC)CCCC)cc1.Cl [Dronedarone HCl] + CN(C)C/C=C/C(=O)Nc1cc2c(Nc3ccc(F)c(Cl)c3)ncnc2cc1O[C@H]1CCOC1 [Afatinib],63.6
6,CN(C(=O)CN(CCO)CC(=O)N(C)C(C)(C)Cc1ccccc1)C(C)(C)Cc1ccccc1 [Oxethazaine] + CN(C)C/C=C/C(=O)Nc1cc2c(Nc3ccc(F)c(Cl)c3)ncnc2cc1O[C@H]1CCOC1 [Afatinib],62.9
7,CCCCc1oc2ccc(NS(C)(=O)=O)cc2c1C(=O)c1ccc(OCCCN(CCCC)CCCC)cc1 [Dronedarone] + CN(C)C/C=C/C(=O)Nc1cc2c(Nc3ccc(F)c(Cl)c3)ncnc2cc1O[C@H]1CCOC1 [Afatinib],57.7
8,CCC(NC(=O)C(C)NC)C(=O)N1CC(O)CC1Cc1c(-c2[nH]c3cc(F)ccc3c2CC2CC(O)CN2C(=O)C(CC)NC(=O)C(C)NC)[nH]c2cc(F)ccc12 (stereo not given) + CN(C)C/C=C/C(=O)Nc1cc2c(Nc3ccc(F)c(Cl)c3)ncnc2cc1O[C@H]1CCOC1 [Afatinib],53.5
9,CO[C@@]12[C@H](COC(N)=O)C3=C(C(=O)C(C)=C(N)C3=O)N1C[C@@H]1N[C@@H]12 [Mitomycin C] + CN(C)C/C=C/C(=O)Nc1cc2c(Nc3ccc(F)c(Cl)c3)ncnc2cc1O[C@H]1CCOC1 [Afatinib],58.4
10,CCN(CC)CCNC(=O)c1c(C)[nH]c(C=C2C(=O)Nc3ccc(F)cc32)c1C [Sunitinib] + CN(C)C/C=C/C(=O)Nc1cc2c(Nc3ccc(F)c(Cl)c3)ncnc2cc1O[C@H]1CCOC1 [Afatinib],50.4
11,CC1CC(=O)NN=C1c1ccc(NN=C(C#N)C#N)cc1 (stereo not given) [Levosimendan] + CN(C)C/C=C/C(=O)Nc1cc2c(Nc3ccc(F)c(Cl)c3)ncnc2cc1O[C@H]1CCOC1 [Afatinib],75
12,Clc1ccc(C(Cn2ccnc2)OCc2ccc(Sc3ccccc3)cc2)c(Cl)c1.O=[N+]([O-])O (stereo not given) [Fenticonazole Nitrate] + CN(C)C/C=C/C(=O)Nc1cc2c(Nc3ccc(F)c(Cl)c3)ncnc2cc1O[C@H]1CCOC1 [Afatinib],59.9
13,CNC1CCC(c2ccc(Cl)c(Cl)c2)c2ccccc21.Cl (stereo not given) [Sertraline HCl] + CN(C)C/C=C/C(=O)Nc1cc2c(Nc3ccc(F)c(Cl)c3)ncnc2cc1O[C@H]1CCOC1 [Afatinib],56.4
14,COc1cc(Nc2ncc(F)c(Nc3ccc4c(n3)N(COP(=O)(O)O)C(=O)C(C)(C)O4)n2)cc(OC)c1OC [Fostamatinib (R788)] + CN(C)C/C=C/C(=O)Nc1cc2c(Nc3ccc(F)c(Cl)c3)ncnc2cc1O[C@H]1CCOC1 [Afatinib],74.9
15,Clc1ccc(COC(Cn2ccnc2)c2ccc(Cl)cc2Cl)cc1.O=[N+]([O-])O (stereo not given) [Econazole nitrate] + CN(C)C/C=C/C(=O)Nc1cc2c(Nc3ccc(F)c(Cl)c3)ncnc2cc1O[C@H]1CCOC1 [Afatinib],62.2
16,CNCCC(Oc1ccc(C(F)(F)F)cc1)c1ccccc1.Cl (stereo not given) [Fluoxetine HCl] + CN(C)C/C=C/C(=O)Nc1cc2c(Nc3ccc(F)c(Cl)c3)ncnc2cc1O[C@H]1CCOC1 [Afatinib],59.1
17,COC1=C(OC)C(=O)C(CCCCCCCCCCO)=C(C)C1=O [Idebenone] + CN(C)C/C=C/C(=O)Nc1cc2c(Nc3ccc(F)c(Cl)c3)ncnc2cc1O[C@H]1CCOC1 [Afatinib],62.7
18,COc1ccc2cc1Oc1ccc(cc1)CC1c3c(cc4c(c3Oc3cc5c(cc3OC)CCN(C)C5C2)OCO4)CCN1C (stereo not given) [Cepharanthine] + CN(C)C/C=C/C(=O)Nc1cc2c(Nc3ccc(F)c(Cl)c3)ncnc2cc1O[C@H]1CCOC1 [Afatinib],40.1
19,CN1CCCC1CCOC(C)(c1ccccc1)c1ccc(Cl)cc1.O=C(O)C=CC(=O)O (stereo not given) [Clemastine Fumarate] + CN(C)C/C=C/C(=O)Nc1cc2c(Nc3ccc(F)c(Cl)c3)ncnc2cc1O[C@H]1CCOC1 [Afatinib],65.2
20,Cl.O.O=C1Cc2cc(CCN3CCN(c4nsc5ccccc45)CC3)c(Cl)cc2N1 [Ziprasidone hydrochloride monohydrate] + CN(C)C/C=C/C(=O)Nc1cc2c(Nc3ccc(F)c(Cl)c3)ncnc2cc1O[C@H]1CCOC1 [Afatinib],70.3

# Reference: the supplement of paper PMC6992640
